Experimental findings from PubChem BioAssay (NCATS) are described below.

Test [1] relates to Zika virus NS2B-NS3 protease (linked construct). As to the kind of experiment: Primary screen NINDS Rhodamine qHTS for Zika virus inhibitors (AID 1347160). Also: nearly all actives have a fitted effect of over 55% in size. Also: potency is read from the fitted curve at half-maximal effect. The essentials:
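Aprotinin served as in-plate control. Conditions: 25 nM linked NS2B-NS3, pH 8.0 Tris buffer, titrated compounds, 15 min preincubation and 15 min reaction with 1.5 microM Rhod110 substrate at room temperature.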
In general terms: In qHTS, concentration-response curves come from the screen itself.

The target in test [2] is Calcium and integrin-binding protein 1 (Homo sapiens) (UniProt Q99828). In words: Primary qHTS for Identification of Calcium Integrin Binding Protein 1 (CIB1) Competitor (AID 1508620).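 Also: GST tagged CIB1 binding a fluorescein labelled alphaIIb integrin peptide tracer; top concentration of the series differs between compounds; % is scaled to controls: 0 for no effect and ±100 for the full control effect.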 The essentials:
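CIB1-GST (1 uM final) and compound incubated 15 min at room temperature before adding FITC-alphaIIb peptide tracer (100 nM final). Competition for binding read by fluorescence polarization (ex 480, em 540) after another 15 min at room temperature.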

Test [3] in a line: Primary qHTS for inhibitors of nuclear receptor binding SET domain protein 2 (NSD2) in an isogenic RCH-ACV NSD2 p.E1099K mutant (9B) (AID 1645876). Also: nearly all actives have a fitted effect of over 70% in size. Also: potency is read from the fitted curve at half-maximal effect.
The nature of test [4]: Primary qHTS for inhibitors of nuclear receptor binding SET domain protein 2 (NSD2) in an RCH-ACV wild type WT cells (2C) (AID 1645877). Also: nearly all actives have a fitted effect of over 70% in size. Also: potency is read from the fitted curve at half-maximal effect.
Test [5] deals with Luciferin 4-monooxygenase (Photinus pyralis) (UniProt P08659). In words: Primary firefly luciferase (FLuc) qHTS assay for identification of artifact compounds. (AID 1845220). Also: nearly all actives have a fitted effect of over 60% in size. The procedure, abridged: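 Compounds sat 15 min at room temperature with 10 uM luciferin and 10 uM ATP (pH 7.6 Tris acetate). Firefly luciferase (10 nM final) was then added, and luminescence was read 5 min later. Data normalized to no-enzyme and DMSO controls were Hill-fitted.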

A short description of test [6]: Primary redox qHTS assay for identification of artifact compounds. (AID 1845223).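 Also: 0% = DMSO and 100% = reference compound.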 The essentials:
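Redox-cycling detection via DTT (250 uM final) oxidation coupled to Amplex Red (25 uM)/HRP (250 mU/mL) in HBSS. 15 min preincubation plus 30 min after DTT, room temperature. Ex/Em 525/598 nm; 4-parameter Hill fit against DMSO and 10 uM DA3003.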

Test [7] has as its system C33A. In words: Primary qHTS to identify gynecologic anti-cancer compounds using libraries of approved drugs and bioactive compounds (AID 1345084). Also: nearly all actives have a fitted effect of over 55% in size. Also: potency is read from the fitted curve at half-maximal effect. The conditions noted are these: Gynecologic cancer cell panel viability, ATPlite luminescence, 48 h; series mostly up to 57.5 µM. The procedure, abridged:
(§1)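 Cells, 1,000 per well, were allowed to settle for 16 h at 37 C before compound addition. Five concentrations were tested for 48 h, and viability was read by ATPlite luminescence after 15 min at room temperature.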

Test [8] has as its system CASKI. The description is as above. As to conditions: Gynecologic cancer cell panel viability, ATPlite luminescence, 48 h; series mostly up to 57.5 µM. The procedure, abridged:
as §1
In general terms: ATP-based viability assays read luminescence as a measure of living cells.

Test [9] concerns Es-2. The description is as above. The conditions noted are these: Gynecologic cancer cell panel viability, ATPlite luminescence, 48 h; series mostly up to 57.5 µM. The essentials:
as §1

Test [10] concerns HeLa. The description is as above. The conditions noted are these: Gynecologic cancer cell panel viability, ATPlite luminescence, 48 h; series mostly up to 57.5 µM. The essentials: as §1
Test [11] relates to Hek293T. Described as above. As to conditions: Gynecologic cancer cell panel viability, ATPlite luminescence, 48 h, control line for the selectivity index; series mostly up to 57.5 µM. The procedure, abridged:
as §1

For test [12], the system named is JEG-3. The description is as above. The conditions noted are these: Gynecologic cancer cell panel viability, ATPlite luminescence, 48 h; series mostly up to 57.5 µM. The procedure, abridged: as §1
For test [13], the system named is OV90. Described as above. As to conditions: Gynecologic cancer cell panel viability, ATPlite luminescence, 48 h; series mostly up to 57.5 µM. The procedure, abridged:
as §1

Test [14] relates to Tov-21-G. The description is as above. As to conditions: Gynecologic cancer cell panel viability, ATPlite luminescence, 48 h; series mostly up to 57.5 µM. The essentials: as §1
Test [15] has as its system Tov112D. The test is described as above. The conditions noted are these: Gynecologic cancer cell panel viability, ATPlite luminescence, 48 h; series mostly up to 57.5 µM. The procedure, abridged:
as §1

In test [16] the target is Glutathione peroxidase 1 (Homo sapiens) (UniProt P07203). In words: Primary qHTS Assay for Inhibitors of Recombinant Selenoprotein Glutathione Peroxidase 1 (GPX1) (AID 1845191). Also: nearly all actives have a fitted effect of over 65% in size. The essentials:
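NADPH consumption tracked by fluorescence at 340/450 nm between t=0 and t=15 min, room temperature. Final mix: 10 nM GPX1, 100 nM glutathione reductase, 1 mM GSH, 0.5 mM NADPH, 0.5 mM cumene hydroperoxide, 0.01% BSA; 30 min compound–enzyme preincubation.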

Test [17] concerns Nanoluciferase (engineered Oplophorus gracilirostris luciferase). In words: Primary Nanoluciferase (NLuc) qHTS assay for identification of artifact compounds. (AID 1845222).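 Also: 0% = DMSO and -100% = no enzyme.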 The procedure, abridged:
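Luminescence from secreted NLuc (filtered, 1:55-diluted S16 cell medium) read 5 min after Nano-Glo substrate; compounds preincubated 15 min, RT. Hill fits of inhibition normalized to DMSO and no-enzyme.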

In test [18] the target is Phospholipid hydroperoxide glutathione peroxidase GPX4 (Homo sapiens) (UniProt P36969). As to the kind of experiment: Primary qHTS Assay for Inhibitors of Recombinant Selenoprotein Glutathione Peroxidase 4 (GPX4) (AID 1845192). Also: % is scaled to controls: 0 for no effect and ±100 for the full control effect; nearly all actives have a fitted effect of over 65% in size. As to conditions: outcome: dose series up to 50 µM unless noted. The procedure, abridged:
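NADPH consumption followed by fluorescence at 340/450 nm, t=0 and after 15 min at room temperature. Reaction started with cumene hydroperoxide (0.5 mM final) after 30 min compound–GPX4 preincubation; final 200 nM GPX4, 100 nM GR, 1 mM GSH, 0.5 mM NADPH.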

The test system of test [19] is HaCat. In words: Cytotoxic Profiling of Annotated Libraries Using Quantitative High-Throughput Screening (AID 1296008). Also: nearly all actives have a fitted effect of over 60% in size. Also: potency is read from the fitted curve at half-maximal effect. As to max response: % is scaled to controls: 0 for no effect and ±100 for the full control effect. The conditions noted are these: Five cell lines viability, CellTiter-Glo ATP luminescence, 48-72 h; max response: stronger effect = lower value. The procedure, abridged:
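Cytotoxicity was measured as CellTiter-Glo ATP luminescence, read after 10 min at room temperature. Compound treatment of the cells lasted 48 or 72 hr at 37 degrees Celsius in a qHTS format.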

Test [20] can be described thus: qHTS drug screen for cell cycle checkpoint inhibitors in PARPi-resistant BRCA-mutant ovarian cancer cell lines. (AID 1963452; calls by dose curve). The conditions noted are these: PEO1/OlaR viability, CellTiter-Glo luminescence, 96 h, stronger effect = lower value. The essentials:
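PEO1, PEO4 and PEO1/OlaR ovarian cancer cells, 600 per well, exposed 96 h at 37C to a dilution series. Viability read by CellTiter-Glo luminescence, normalized to DMSO and empty wells; activity summarized as Z-AUC.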

Setting [21] is: measured here: PEO1 parental Z-AUC.

Inconclusive results are not listed. Active and inactive are the calls of the source. Unless noted, calls follow the shape of the dose curve; as a rule, active = well fitted curve in the direction sought with a large enough effect; inconclusive = small, poorly fitted or top-dose-only effect, or another doubt; inactive = no such curve, though single readings can be large; an effect the other way counts as inactive or inconclusive.

Glutathione peroxidase 1 (Homo sapiens), sequence (P07203 whole entry, looked up): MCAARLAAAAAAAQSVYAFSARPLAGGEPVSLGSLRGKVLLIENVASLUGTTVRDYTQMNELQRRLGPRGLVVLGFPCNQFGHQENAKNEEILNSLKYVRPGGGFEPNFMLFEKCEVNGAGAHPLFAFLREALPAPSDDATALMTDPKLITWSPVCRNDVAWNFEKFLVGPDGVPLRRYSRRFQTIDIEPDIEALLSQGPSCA
Calcium and integrin-binding protein 1 (Homo sapiens), sequence (Q99828 whole entry, looked up): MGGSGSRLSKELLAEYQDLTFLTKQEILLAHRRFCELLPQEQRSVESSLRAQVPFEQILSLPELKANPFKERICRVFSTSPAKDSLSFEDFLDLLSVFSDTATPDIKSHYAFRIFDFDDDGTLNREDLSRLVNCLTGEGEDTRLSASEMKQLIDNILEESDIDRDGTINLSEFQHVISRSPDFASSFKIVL
Phospholipid hydroperoxide glutathione peroxidase GPX4 (Homo sapiens), sequence (P36969 whole entry, looked up): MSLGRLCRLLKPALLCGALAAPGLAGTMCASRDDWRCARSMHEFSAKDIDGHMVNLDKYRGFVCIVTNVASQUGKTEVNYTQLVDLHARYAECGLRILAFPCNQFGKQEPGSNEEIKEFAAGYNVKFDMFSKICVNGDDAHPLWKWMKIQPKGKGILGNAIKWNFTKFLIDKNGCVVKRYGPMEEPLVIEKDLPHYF

Take `COc1c(N2CC3CCCNC3C2)c(F)cc2c(=O)c(C(=O)O)cn(C3CC3)c12` (stereo not given): the Potency entry in [1], in test [3], in test [4], in [5], in [6] and in test [7] was “inactive” each time. In addition, the Potency entry in [8], in test [9], in [10], in test [11], in [12] and in test [13] was “inactive” in each case. Besides, the Potency entry in [14] and in test [15] was “inactive” in each case. Further, the outcome in test [2] was inactive.
With `Cc1ccn(-c2cc(Cl)ccc2[C@@H](Oc2cc(-c3ccc(C[C@H](N)C(=O)O)cc3)nc(N)n2)C(F)(F)F)n1`, the Potency in test [1] is 22.4 µM (active). Besides, the result in [2] was inactive. Moreover, the Potency result in [16], in test [5], in test [6], in test [7], in test [8] and in test [9] was “inactive” throughout. For the same compound, the Potency result in [10], in test [11], in test [12], in test [13], in test [14] and in [15] was “inactive” throughout.
As for `C[N+]1(C)[C@@H]2CC[C@H]1CC(OC(=O)C(O)c1ccccc1)C2` (stereo not given in full), the Potency entry in test [1], in [3], in test [4], in test [16], in test [5] and in test [17] was “inactive” in each case. Moreover, the Potency entry in test [6], in [7], in [8], in test [9], in test [10] and in test [11] was “inactive” each time. Moreover, the Potency entry in test [12], in [13], in test [14] and in [15] was “inactive” throughout. In addition, in [2], the outcome was inactive.
As to `Cc1cc2nc(NCCCO)n(CC(=O)c3cc(C(C)(C)C)c(O)c(C(C)(C)C)c3)c2cc1C`, the Potency entry in test [1], in test [16], in [18], in test [5], in test [17] and in [6] was “inactive” throughout. Moreover, the Potency result in [8], in test [9], in test [10], in test [11], in test [12] and in test [13] was “inactive” each time. Further, the Potency entry in test [14] and in test [15] was “inactive” each time. In addition, in test [2], the result was inactive. Moreover, in test [3], the Potency was 8.17 µM (active). Also, in [19], the max response was -19.8% (inactive).
Turning to `C=CC(=O)Nc1cc(Nc2nccc(-c3cn(C)c4ccccc34)n2)c(OC)cc1N(C)CCN(C)C`, the Potency result in test [1], in test [16] and in [5] was “inactive” each time. Besides, the outcome in test [2] was inactive. The Potency is 3.32 µM (active) in test [3], 2.95 µM (active) in test [4], 1.03 µM (active) in [19] and 14.1 µM (active) in test [8]. For the same compound, the Z-AUC is -0.422 (inactive) in [20], -0.39 in test [20] (setting [21]) and -1.1 in test [20] (measured here: PEO4 Z-AUC).
In the case of `COc1ccc(CNC(=O)Nc2ncc([N+](=O)[O-])s2)cc1`, the Potency entry in [1], in test [16], in test [18], in test [17], in [6] and in test [8] was “inactive” each time. Further, the Potency entry in test [12], in [14] and in [15] was “inactive” throughout. Also, in test [2], the outcome was inactive. Also, the Potency in [3] and in [4] was 18.6 µM (active) in each case. Besides, the Z-AUC in test [20] was -1.06 (inactive); in test [20] (setting [21]) it was -0.517; in [20] (measured here: PEO4 Z-AUC), -0.518. The max response in test [19] is 3.95% (inactive).
